Compound activity as filed in PubChem.
Hits are enriched below; roughly 3.6% of the tested compounds scored in any of these assays.
FBA Mtb inh = inhibits M. tuberculosis FBA enzyme | AID 588726 | purified M. tuberculosis FBA, fluorescence read-out | P9WQA3 | hit rate 2.3% among 360,000 | inhibition, % at 1 µM;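 note: 0% = vehicle and 100% = reference inhibitor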
Target sequence (P9WQA3 whole entry, looked up): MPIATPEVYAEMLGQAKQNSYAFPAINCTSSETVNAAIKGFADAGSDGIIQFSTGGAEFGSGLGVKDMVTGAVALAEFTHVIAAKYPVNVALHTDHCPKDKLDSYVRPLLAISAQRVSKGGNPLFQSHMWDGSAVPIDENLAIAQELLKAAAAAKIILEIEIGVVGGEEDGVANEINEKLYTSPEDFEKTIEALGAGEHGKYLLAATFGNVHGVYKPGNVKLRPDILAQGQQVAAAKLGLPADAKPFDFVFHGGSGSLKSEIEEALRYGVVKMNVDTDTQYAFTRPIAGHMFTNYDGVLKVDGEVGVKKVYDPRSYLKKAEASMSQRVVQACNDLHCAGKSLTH
GDH-TPI counter-1 = inhibits GDH-TPI coupling enzymes, artifact for Mtb FBA screen | AID 588335 | hit rate 1.2% among 360,000 | inhibition, % at 4.8 µM | GDH-TPI coupled enzyme counterscreen, NADH absorbance; in the data active = inhibition above about 30%;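 note: 0% = DMSO wells and 100% = wells lacking the enzyme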
DUSP3 inh = blocks human VHR1 dual specificity phosphatase; AID 1654; hit rate 0.52% among 290,000; P51452; inhibition, % at 13.3 µM; recombinant VHR phosphatase, pNPP absorbance; in the data active = inhibition above about 50%
Target sequence (P51452 whole entry, looked up): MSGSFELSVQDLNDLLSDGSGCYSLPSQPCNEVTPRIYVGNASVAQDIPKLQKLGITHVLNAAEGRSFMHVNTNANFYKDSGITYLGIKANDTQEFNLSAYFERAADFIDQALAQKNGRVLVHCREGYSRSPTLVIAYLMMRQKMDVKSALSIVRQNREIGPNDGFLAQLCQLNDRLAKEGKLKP
Mtb hypoxia rep = inhibitors of hypoxia-regulated fluorescent reporter in Mycobacterium tuberculosis. M. tuberculosis hypoxia-regulated fluorescent reporter, fluorescence. fluorescence inhibition, % (no concentration beside the values). hit rate 0.1% among 300,000. AID 1159583; in the data active = fluorescence inhibition mostly above about 23%, no sharp cut-off; inactive = mostly below about 17%
Mtb bLac sens = beta-lactam sensitization of Mtb H37Rv | hit rate 0.27% among 330,000 | inhibition, % at 25 µM | M. tuberculosis H37Rv growth with meropenem, percent inhibition; call rule not given here;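 note: growth measured after seven days incubation then overnight dye step; 0% = bacteria only wells and 100% = bacteria with antibiotic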
Mtb FBA inh conf = Mtb FBA inhibition, confirmed; purified M. tuberculosis FBA, fluorescence read-out; shares compounds with FBA Mtb inh; inhibition, % at 1 µM; hit rate 78% among 5,600;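 note: 0% = vehicle wells and 100% = reference inhibitor wells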
GDH-TPI counter-2 = GDH-TPI inhibition counter-screen for FBA inhibitors | shares compounds with FBA Mtb inh | GDH-TPI coupled enzyme counterscreen, fluorescence | inhibition, % at 1 µM | hit rate 81% among 5,600; in the data active = inhibition above about 10%
* hit, by the source's call; · = no result given; + = active, no number. Cut-off read from the data, not from the text of the source, unless noted: active = inhibition above about 27%; inactive = the rest.

SMILES	FBA Mtb inh	GDH-TPI counter-1	DUSP3 inh	Mtb hypoxia rep	Mtb bLac sens	Mtb FBA inh conf	GDH-TPI counter-2
Cn1c(=O)c2nc(-c3ccccc3)c(-c3ccccc3)nc2n(C)c1=O	44*	13	·	20	1	81*	78*
O=c1[nH]c2c(=O)[nH]cnc2nc1-c1ccccc1	74*	3	·	-1	-6	56*	42*
Cc1csc2ncc(C(=O)NCCC(c3ccccc3)c3ccccc3)c(=O)n12	34*	19	6	8	-9	101*	57*
CC(C)(C)C1C=C(C(=O)O)OC(OCc2ccc(CO)cc2)C1 (stereo not given)	·	·	·	22	·	·	·
O=C(NCc1ccco1)c1ccc2c(c1)N(Cc1ccccc1)CCS2	51*	21	34	12	-2	115*	82*
CCCCN1CCC2C=CCC(C(=O)Nc3ccc(Cl)cc3Cl)C2C1=O (stereo not given)	·	·	·	4	·	·	·
CC=C(C)C(=O)Nc1cccc(C2=NOC3(C2)CC(C(N)=O)N(C(=O)C(c2ccccc2)c2ccccc2)C3)c1 (stereo not given)	·	·	·	3	·	·	·
CCn1c2ccccc2c2cc(/C=N/n3cn[nH]c3=S)ccc21	5	20	36	·	80	·	·
CCOc1c2ccc(C(=O)NCCCCc3ccccc3)cc2nn1C	60*	10	5	4	-2	3	0
O=C(O)c1ccc(C=NNC(=S)NC2CCCCC2)cc1	·	·	·	20	·	·	·
CC(C)OCCCNC(=O)c1cc(-c2cccs2)nc2ccccc12	93*	17	7	3	0	88*	83*
O=C(O)c1cccc(Cn2c(Cl)c(C=NNC(=O)c3cc4ccccc4cc3O)sc2=O)c1	·	·	·	22	·	·	·
CCCCC(=O)Nc1ccc2c(c1)nc1n2CCN(CCOC)C1	51*	7	16	3	·	16	12*
COc1cccc(N2CC(O)=C(c3nc4ccccc4c(=O)[nH]3)C2=N)c1	77*	33*	27	-2	-5	51*	50*
CC1(C)CC(=O)C=C(c2ccc(I)cc2)C1	-2	0	·	15	0	·	·
Cc1ccc(NC=C(C#N)c2ccsc2)cc1	·	·	·	8	·	·	·
CC(CC(=O)Nc1ccccc1)=NNC(=O)COc1ccc(C)cc1Br	·	·	·	2	·	·	·
COc1cc2cc(CN(CCCO)S(=O)(=O)c3ccccc3)c(=O)[nH]c2cc1OC	55*	37*	2	-1	-4	2	-2
Cc1cc(C)cc(N(CC(=O)NC2CCCCC2)C(=O)CNC(=O)c2ccco2)c1	1	-1	16	5	-3	·	·
COc1ccc(-c2c3c(cc4ncn(Cc5ccccc5)c24)COC3=O)cc1	63*	4	·	5	-6	141*	138*
COC(=O)c1sc2ccccc2c1N	79*	1	15	9	1	+	+
NNC(=O)c1ccc2nc(-c3ccc(Br)cc3)cn2c1	11	2	22	·	23	·	·
CC(=NNc1ncc(Cl)cc1Cl)c1ccc(C#N)cc1	·	·	·	4	·	·	·
CCOC(=O)C1C2COc3ccc(Cl)cc3C2N2C(=O)c3cc(Br)ccc3NC(=O)[C@@]12C (stereo not given in full)	·	·	·	-3	·	·	·
COC(=O)c1cn(-c2ccccc2)nc1-c1ccccc1	36*	-8	2	·	0	73*	56*
SMILES	FBA Mtb inh	GDH-TPI counter-1	DUSP3 inh	Mtb hypoxia rep	Mtb bLac sens	Mtb FBA inh conf	GDH-TPI counter-2
Fc1cccc(/C=N/Nc2nccnc2Cl)c1	1	25	30	·	1	·	·
Cc1ccc(N2C(=O)N3C(c4ccc(Cl)cc4)C4C(=O)N(C5CCCCC5)C(=O)C4[C@]3(Cc3ccccc3)C2=O)cc1 (stereo not given in full)	·	·	·	-3	·	·	·
O=C(NN1CCOCC1)c1c(-c2ccccc2)sc2ccccc12	-1	2	·	10	1	·	·
Clc1ccc(N2N=C(c3cccs3)CC2c2ccco2)cc1 (stereo not given)	81*	3	15	·	3	82*	55*
O=C1OCc2nc3cc4c(cc3c(-c3ccc(F)cc3)c21)OCO4	73*	13	10	8	8	101*	86*
COc1ccc(/C=N/n2c(=O)[nH]c3c([nH]c4ccc(C)cc43)c2=O)cc1CN1CCOCC1	93*	14	2	·	·	127*	101*
COc1ccc(NC(=O)/C(=C\c2ccccc2)NC(=O)c2ccco2)cc1	0	-1	22	15	-1	·	·
CN(C)c1ccc(-c2ccnc3c2CC(C)(C(=O)NCC2CC2)O3)cc1 (stereo not given)	35*	25	·	·	·	+	164*
CSc1ccc(C=NNC(=O)c2ccc(O)cc2)cc1	·	·	·	6	·	·	·
CC(C)CC(NC(=O)c1nc[nH]c1C(=O)NCc1ccc(CNC(=O)OC(C)(C)C)cc1)C(=O)OC(C)(C)C (stereo not given)	·	·	·	-1	·	·	·
CC1CN(C(C)CO)C(=O)c2cccc(NS(=O)(=O)c3cn(C)cn3)c2OC1CN(C)Cc1ccncc1 (stereo not given)	·	·	·	13	·	·	·
Cc1cc(C)c2c(N)c3ccccc3nc2n1	70*	-2	10	2	5	181*	143*
CCOC(=O)NN1C(=O)c2ccccc2NC1(C)C	104*	3	-5	0	0	136*	112*
COC(=O)c1ccc(/C=C/c2c(-c3ccc(OC)cc3)oc3ccc(N4CCOCC4)cc23)cc1	13	0	17	·	96	·	·
CC(C)CC(CSc1ccccc1)N1CCN(CC(C)C)CCC1=O (stereo not given)	·	·	·	20	·	·	·
COc1ccc(-c2nc3c4ccccc4ccn3c2CN2CCOCC2)cc1OC	37*	13	19	9	-1	74*	51*
Cc1ccc(-c2cc(C(=O)OCC(=O)Nc3cc(C)on3)c3ccccc3n2)c(C)c1	103*	9	3	·	-4	58*	50*
C#CCOc1ccc2c(C)cc(=O)oc2c1	40*	7	-20	·	0	64*	44*
Cc1ccc2nc(-c3ccc(NC(=O)CNC4CC4)cc3)sc2c1	28*	14	14	16	·	48*	39*
CCOC(=O)c1nc2sc3c(c2c(=O)n1C(C)C(=O)OCC)CCCC3 (stereo not given)	135*	11	19	16	88	·	·
COC(=O)C12CCc3cc(OC)ccc3C1=CC(=O)C2 (stereo not given)	95*	34*	·	·	·	95*	94*
CCOC(=O)N1CCN(Cc2cc(=O)oc3ccc4ccccc4c23)CC1	5	22	-8	·	17	·	·
CCOC(=O)c1sc(N/N=C/c2ccc(N(C)C)cc2)nc1C	3	18	-6	·	13	·	·
COc1ccc(C2Nc3ccccc3C(=O)N2NC(C)=O)cc1OC (stereo not given)	36*	-2	5	7	1	36*	26*
